Among the data in PubChem BioAssay (NCATS) are outcome values, retold here.

Results filed as inconclusive are left out. Active and inactive are the calls of the source. Calls come from the whole dose curve.

Vitamin D3 receptor (Homo sapiens), sequence (P11473 whole entry, looked up): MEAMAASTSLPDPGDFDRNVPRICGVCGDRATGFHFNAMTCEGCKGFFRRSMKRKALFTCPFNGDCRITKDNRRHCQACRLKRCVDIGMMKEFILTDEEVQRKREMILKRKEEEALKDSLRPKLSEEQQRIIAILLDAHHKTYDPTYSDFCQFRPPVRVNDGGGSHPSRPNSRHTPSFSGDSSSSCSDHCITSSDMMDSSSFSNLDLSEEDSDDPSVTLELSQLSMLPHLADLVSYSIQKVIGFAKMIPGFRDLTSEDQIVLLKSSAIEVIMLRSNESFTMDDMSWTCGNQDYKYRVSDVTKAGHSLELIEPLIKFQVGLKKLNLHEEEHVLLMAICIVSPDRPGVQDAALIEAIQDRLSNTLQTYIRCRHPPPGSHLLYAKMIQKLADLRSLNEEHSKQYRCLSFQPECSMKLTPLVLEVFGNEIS

In this assay the target is Vitamin D3 receptor (Homo sapiens) (UniProt P11473). The experiment in a line: qHTS assay for small molecule agonists of vitamin D receptor signaling (AID 588543). The settings on record: HEK293T VDR-UAS-bla, beta-lactamase ratio, 16 h; series mostly up to 76.8 µM. The text has this:
NIH Chemical Genomics Center [NCGC]
U.S. Environmental Protection Agency [EPA]
National Institutes of Environmental Health Sciences [NIEHS]
National Toxicology Program [NTP]
The Vitamin D receptor (VDR) is a member of nuclear hormone receptor superfamily and it plays a critical role in calcium homeostasis and bone metabolism. It plays a role in inducing cell differentiation, inhibiting cell growth and in thrombogenicity. So, VDR that mediates these effects represents a pharmacological target in prevention and treatment of hyperproliferative malignancies, such as cancer and psoriasis, cardiovascular, immunological, inflammatory and renal diseases etc.
NCGC Assay Protocol Summary
Using a beta-lactamase reporter-gene under control of Vitamin D receptor (VDR) response element, a cell-based assay [GeneBLAzer (VDR -UAS-bla assay developed by Invitrogen] was used to measure VDR ligands signaling. GeneBLAzer VDR -UAS-bla HEK293T cells were used with assay medium containing 2% charcoal-stripped FBS. The assay was performed in clear bottom black Greiner 1536-well plates. 1-alpha,25-Dihydroxy vitaminD3 was used as a positive control in the screen. Library compounds were measured for their ability to stimulate the reporter gene activity. Compounds were screened in a titration series in 1536-well format. The fluorescence intensity (405 nm excitation, 460/530 nm emission) was measured using an EnVision plate reader. Data was normalized relative to 1-alpha,25-Dihydroxy vitaminD3 control (50 nM, 100%) and DMSO only wells (basal, 0%). Concentration-response titration points for each compound were fitted to the Hill equation yielding concentrations of half-maximal stimulation (EC50) and maximal response (efficacy) values.
qHTS protocol for VDR beta-lactamase assay in agonist mode
[Step] [Parameter] [Value] [Description]
1. Reagent; 6 uL; 2000 cells/well
2. Incubation; 37 C for 5 hrs
4. Controls (1-alpha,25-Dihydroxy vitaminD3); 23 nL,
- Final concentrations of 50 nM and 15 nM in two columns
5. Incubation; 37 C for 16 hrs
6. Detection reagent; 1 uL of CCF4-dye
7. Incubation; RT for 2 hrs
8. Detection; Fluorescence; Envision plate reader
On the technique in general: qHTS replaces the single test concentration by a dilution series.
Consider `CCCCN(CCCC)CCCCCCN(CCCC)CCCC`, for which the outcome was inactive.
Consider `COC(=O)C(C)Oc1ccc(Oc2ncc(C(F)(F)F)cc2Cl)cc1` (stereo not given), for which the outcome was inactive.
As for `O=[N+]([O-])C(CO)(CO)CO`, the entry is “inactive”.
As for `CN(C)c1ccc(C(c2ccccc2)c2ccc(N(C)C)cc2)cc1`, the entry is “inactive”; as for `S=C([S-])NCCNC(=S)[S-].[Mn+2]`, “inactive”; as for `CCCCCCC(O)CCCCCCCCCCC(=O)OC` (stereo not given), “inactive”.
As for `CC1=CC2C3CC(C=C3C)C2C1` (stereo not given), the entry is “inactive”.
With `CCCCOCCOCCOC(=O)CCCCC(=O)OCCOCCOCCCC`, the result was inactive.
As for `CCCCCCCCCCCCO`, the entry is “inactive”; as for `C=CC(=O)OCC(C)OCC(C)OCC(C)OC(=O)C=C` (stereo not given), “inactive”.
On to `CC(C)c1cccc(C(C)C)c1`, for which the result was inactive.
As for `CC1(C)CC(NCCCCCCNC2CC(C)(C)NC(C)(C)C2)CC(C)(C)N1`, the entry is “inactive”.
On to `c1ccc(B(c2ccccc2)c2ccccc2)cc1`, for which the result was inactive.
As for `O=C(O)CCCCCCC(=O)O`, the outcome was inactive.
Consider `C[Si](Cl)(Cl)c1ccccc1`, for which the result was inactive.
As for `CCCCC(CC)COP(=O)(O)OCC(CC)CCCC` (stereo not given), the entry is “inactive”.
As to `CC1(C)C(=O)N(Br)C(=O)N1Br`, the outcome was inactive.
Turning to `CCCC/C=C/CCCCO`, the outcome was inactive.
As for `CCNc1nc(NC(C)CC)nc(OC)n1` (stereo not given), the entry is “inactive”.
On to `C=Cc1ccccc1Br`, for which the result was inactive.
Turning to `CCCCCCC(O)CCCCCCCCCCC(=O)O` (stereo not given), the outcome was inactive.
As for `COc1nc(C)nc(NC(=O)NS(=O)(=O)c2ccccc2OCCCl)n1`, the entry is “inactive”; as for `CCCCCCCCCCCC[N+](C)(C)C`, “inactive”; as for `CCCCC(CC)CN1C(=O)C2C3C=CC(C3)C2C1=O` (stereo not given), “inactive”.
As to `C[Si](C)(Cl)[Si](C)(C)Cl`, the result was inactive.
As for `CCCCCCCCCCCCCc1ccccc1`, the entry is “inactive”.
`CC(C)OC(=O)c1ccccc1C(=O)OC(C)C`: the outcome was inactive.
As to `CCOCCOCCOC(C)=O`, the outcome was inactive.
Turning to `COCCOCCOCCO`, the outcome was inactive.
Under `COC(=O)c1cccc(C(=O)OC)c1` stands “inactive”; under `Cc1ccc(N)c(S(=O)(=O)O)c1`, “inactive”.
Turning to `CC(=O)N(CCN(C(C)=O)C(C)=O)C(C)=O`, the result was inactive.
With `CCCCCCCCCCCCc1ccccc1`, the outcome was inactive.
On to `C=C(C)C(=O)OCCCCCCCCCCCCCCCC`, for which the outcome was inactive.
As to `C=CC(=O)NC(C)(C)CS(=O)(=O)O`, the result was inactive.
`CC1(C)[C@@H]([C@@H](Br)C(Br)(Br)Br)[C@H]1C(=O)O[C@H](C#N)c1cccc(Oc2ccccc2)c1`: the result was inactive.
Under `C[C@]12CC[C@@H]3c4ccc(O)cc4CC[C@H]3[C@@H]1CC[C@H]2O` stands “inactive”; under `CC1(C)CC(OC(=O)CCCCCCCCC(=O)OC2CC(C)(C)NC(C)(C)C2)CC(C)(C)N1`, “inactive”.
In the case of `CCCCCC1CCC(=O)O1` (stereo not given), the outcome was inactive.
Consider `CCC/C(=N\OCC)C1=C(O)CC(O)(CC(C)S(=O)(=O)CC)CC1=O` (stereo not given), for which the result was inactive.
